Experimental data from ChEMBL document CHEMBL5606460, “ASAP - DENV-2 NS2B-NS3 protease fluorescence single point” (2024).
Out of some 2,000 compounds screened, about 110 (5.5%) showed an effect of 50% or more. What follows is part of a selection rich in strong results, with near analogues and random picks from the rest. Non-standard residues stand in square brackets, D forms with d. Residues, ends and D or L forms follow the SMILES beside them. Phg = N[C@H](C(=O)O)c1ccccc1; 4Amb = NCc1ccc(C(=O)O)cc1; Nle = CCCC[C@H](N)C(=O)O

Target: Genome polyprotein (dengue virus type 2) (UniProt P29990)
[1] = Thailand/16681/1984, Concentration 25.0 uM, Number of replicates 1.0

Cn1c(C(=O)Nc2cc(Cl)cc(C(=O)NC(C)(C)CO)c2)cccc1=O
inhibition (Thailand/16681/1984, Concentration 49.5 uM, Number of replicates 2.0, Standard deviation 0.4081268580659683 %): -0.99%
inhibition (Thailand/16681/1984, Concentration 99.01 uM, Number of replicates 2.0, Standard deviation 2.113430221710736 %): -1.01%
inhibition (Thailand/16681/1984, Concentration 198.0 uM, Number of replicates 2.0, Standard deviation 2.072570516879941 %): 0.352%

NCc1cn(C2CCN(c3nc(-c4ccccc4)cs3)CC2)nn1
inhibition (Thailand/16681/1984, Concentration 49.5 uM, Number of replicates 2.0, Standard deviation 0.032513427640456005 %): -4.62%
inhibition (Thailand/16681/1984, Concentration 99.01 uM, Number of replicates 2.0, Standard deviation 1.6651164489567518 %): -3.29%
inhibition (Thailand/16681/1984, Concentration 198.0 uM, Number of replicates 2.0, Standard deviation 1.091599962537426 %): 0.094%

CC1(C)C[C@]1(CNC(=O)C1CCN(c2ccc(C=O)cc2)CC1)c1ccccc1
inhibition [1]: 12.2%

O=Cc1ccc(N2CCC(C(=O)N3CCc4c(Br)cccc4C3)CC2)cc1
inhibition [1]: 2.83%

Cc1cc(CO)c2cccc(NC(=O)c3nc(N)n[nH]3)c2n1
inhibition (Thailand/16681/1984, Concentration 49.95 uM, Number of replicates 2.0, Standard deviation 1.7045480288991801 %): 42.6%
inhibition (Thailand/16681/1984, Concentration 99.9 uM, Number of replicates 2.0, Standard deviation 15.015963199334223 %): 67.3%

Cc1cc(CO)c2cccc(Cc3ccccc3NC(=O)c3nc(N)n[nH]3)c2n1
inhibition (Thailand/16681/1984, Concentration 49.95 uM, Number of replicates 2.0, Standard deviation 1.581349166072865 %): 0.804%
inhibition (Thailand/16681/1984, Concentration 99.9 uM, Number of replicates 2.0, Standard deviation 1.2268610426733166 %): 4.88%

Cc1cc(CO)c2cccc(Cc3cccc(NC(=O)c4nc(N)n[nH]4)c3)c2n1
inhibition (Thailand/16681/1984, Concentration 49.95 uM, Number of replicates 2.0, Standard deviation 2.1470069511188496 %): 1.75%
inhibition (Thailand/16681/1984, Concentration 99.9 uM, Number of replicates 2.0, Standard deviation 2.660737289988502 %): 8.09%

O=C(NCCc1cncnc1)c1cn([C@H]2CCCNC2)nn1
inhibition (Thailand/16681/1984, Concentration 49.5 uM, Number of replicates 2.0, Standard deviation 3.1505652659838077 %): -3.39%
inhibition (Thailand/16681/1984, Concentration 99.01 uM, Number of replicates 2.0, Standard deviation 0.03260817375590849 %): -4.66%
inhibition (Thailand/16681/1984, Concentration 198.0 uM, Number of replicates 2.0, Standard deviation 5.615654862136011 %): -0.277%

Clc1ccc2[nH]cc(Cc3ccc(-c4nn[nH]n4)cc3)c2c1
inhibition (Thailand/16681/1984, Concentration 99.5 uM, Number of replicates 2.0, Standard deviation 0.137702183454793 %): 89.8%
inhibition (Thailand/16681/1984, Concentration 295.6 uM, Number of replicates 2.0, Standard deviation 0.013886206472581278 %): 98.9%

O=C(O)[C@H](c1c[nH]c2ccccc12)N1CCC(c2cnc3ccc[nH]c2-3)CC1
inhibition (Thailand/16681/1984, Concentration 49.5 uM, Number of replicates 2.0, Standard deviation 2.9336110336729484 %): -1.93%
inhibition (Thailand/16681/1984, Concentration 99.01 uM, Number of replicates 2.0, Standard deviation 1.2688833051000123 %): -1.4%
inhibition (Thailand/16681/1984, Concentration 198.0 uM, Number of replicates 2.0, Standard deviation 1.8509089452057481 %): 0.519%

CCCC[C@H](NC(C)=O)C(=O)N[C@H](C(=O)NCc1ccc(C(N)=O)cc1)c1ccccc1 (Ac-[Nle]-[Phg]-[4Amb]-NH2)
inhibition (Thailand/16681/1984, Concentration 49.5 uM, Number of replicates 2.0, Standard deviation 0.4432432329236086 %): -1.46%
inhibition (Thailand/16681/1984, Concentration 99.01 uM, Number of replicates 2.0, Standard deviation 0.9541533154251546 %): -0.354%
inhibition (Thailand/16681/1984, Concentration 198.0 uM, Number of replicates 2.0, Standard deviation 1.9838414541082603 %): 1.79%

CC(=O)N[C@H](C(=O)Nc1cccc(C(N)=O)c1)c1ccc(OCc2ccccc2)cc1
inhibition (Thailand/16681/1984, Concentration 49.5 uM, Number of replicates 2.0, Standard deviation 1.41100239398505 %): -2.21%
inhibition (Thailand/16681/1984, Concentration 99.01 uM, Number of replicates 2.0, Standard deviation 6.402498423083348 %): 0.486%
inhibition (Thailand/16681/1984, Concentration 198.0 uM, Number of replicates 2.0, Standard deviation 5.599350943845451 %): 0.73%

CCCC[C@H](NC(C)=O)C(=O)N[C@H](C(=O)Nc1cccc(C(N)=O)c1)c1ccc(OCc2ccccc2)cc1
inhibition (Thailand/16681/1984, Concentration 49.5 uM, Number of replicates 2.0, Standard deviation 1.3015902921422546 %): -0.513%
inhibition (Thailand/16681/1984, Concentration 99.01 uM, Number of replicates 2.0, Standard deviation 0.5153915569037094 %): 3.33%
inhibition (Thailand/16681/1984, Concentration 198.0 uM, Number of replicates 2.0, Standard deviation 0.5711740910196359 %): 8.87%

CCCC[C@H](NC(C)=O)C(=O)N[C@H](C(=O)Nc1ccc(C(N)=O)cc1)c1ccc(OCc2ccccc2)cc1
inhibition (Thailand/16681/1984, Concentration 49.5 uM, Number of replicates 2.0, Standard deviation 2.073896751762033 %): -0.623%
inhibition (Thailand/16681/1984, Concentration 99.01 uM, Number of replicates 2.0, Standard deviation 0.38726109133313447 %): 4.02%
inhibition (Thailand/16681/1984, Concentration 198.0 uM, Number of replicates 2.0, Standard deviation 0.14852549415239058 %): 23%

CCCCCC(=O)N[C@@H](Cc1ccccc1)C(=O)NCc1cccc(CN)c1
inhibition (Thailand/16681/1984, Concentration 49.5 uM, Number of replicates 2.0, Standard deviation 0.5911657110409295 %): -0.287%
inhibition (Thailand/16681/1984, Concentration 99.01 uM, Number of replicates 2.0, Standard deviation 0.7592516208074989 %): -0.251%
inhibition (Thailand/16681/1984, Concentration 198.0 uM, Number of replicates 2.0, Standard deviation 1.593950905190228 %): -0.639%

CCCC[C@H](NC(C)=O)C(=O)N[C@H](C(=O)NCc1ccc(C(N)=O)cc1)c1ccc(OCc2ccccc2)cc1
inhibition (Thailand/16681/1984, Concentration 49.5 uM, Number of replicates 2.0, Standard deviation 4.54767597440597 %): 18.2%
inhibition (Thailand/16681/1984, Concentration 99.01 uM, Number of replicates 2.0, Standard deviation 0.08657569598756192 %): 99.9%
inhibition (Thailand/16681/1984, Concentration 198.0 uM, Number of replicates 2.0, Standard deviation 0.08274539039489186 %): 99.7%

CCCC[C@H](NC(C)=O)C(=O)N[C@@H](C(=O)NCc1ccc(C(N)=O)cc1)c1ccc(OCc2ccccc2)cc1
inhibition (Thailand/16681/1984, Concentration 49.5 uM, Number of replicates 2.0, Standard deviation 1.1393107429607887 %): -2.14%
inhibition (Thailand/16681/1984, Concentration 99.01 uM, Number of replicates 2.0, Standard deviation 1.3468928227151291 %): -2.15%
inhibition (Thailand/16681/1984, Concentration 198.0 uM, Number of replicates 2.0, Standard deviation 1.6817028564994563 %): -0.786%

CCCC[C@H](NC(C)=O)C(=O)N[C@H](C(=O)NCc1ccc(CN)cc1)c1ccc(OCc2ccccc2)cc1
inhibition (Thailand/16681/1984, Concentration 49.5 uM, Number of replicates 2.0, Standard deviation 1.556187076043376 %): -3.73%
inhibition (Thailand/16681/1984, Concentration 99.01 uM, Number of replicates 2.0, Standard deviation 1.4164928639405643 %): 9.94%
inhibition (Thailand/16681/1984, Concentration 198.0 uM, Number of replicates 2.0, Standard deviation 0.0753329398535839 %): 99.6%
